Experimental findings from PubChem BioAssay (NCI) are described below.

Compounds without any hit were thinned out: in the full panel of roughly 83,000, 20% have a hit.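 Each cell line was grown in a 96-well plate and treated with one concentration of compound for 48 hours. Values below 10 were considered active.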 Unmarked numbers belong to inactive results. Calls of active or inactive are those of the source.

The first assay deals with NCI-H23 lung. As to the kind of experiment: NCI-60 one-dose screen, 48 h (100 = growth as untreated, 0 = no growth, -100 = all killed). The conditions noted are these: 10 µM unless noted.
Turning to `CCCCCCCCCc1cc(CN2CCCCC2)c(O)c(CN2CCCCC2)c1`, the growth is 39.4%.
Same read-out and setting: next, `CN1CCN(Cc2ccc(NC(=O)c3cncc(C#Cc4cnc(N)c5cccnc45)c3)cc2C(F)(F)F)CC1`: 11.4%; `C=C1CC2(OC1=O)C(=O)N(CCCCCCCCCCCCN1C(=O)C3(CC(=C)C(=O)O3)c3ccccc31)c1ccccc12` (stereo unspecified): 84.6%; `Cn1c2ccccc2c2c3c(c4c5ccccc5[nH]c4c21)C(=O)N(N)C3=O`: 46.1%.
The same measure, in the same setting: next, `Cn1c2ccccc2c2c3c(c4c5ccccc5n(CCCCCC#N)c4c21)C(=O)N(O)C3=O`: 4.85% (active); `COC(/C=C/c1ccc([N+](=O)[O-])cc1)OC`: 96.5%.
In the case of `O=C(CNC1C2CC3CC(C2)CC1C3)Sc1nnc2sc3ccccc3n12` (stereo unspecified), the growth is 95%.
Still for that read-out and setting: then `C=CC[N+]1(CC)CCN=C1CCCCCCCCCCCCCCCCC` (stereo unspecified), with -92.9% (active).
On the same count and under the same terms, then `CN1CCN(Cc2ccc(NC(=O)c3[nH]ncc3Nc3ccnc4ccsc34)cc2)CC1`, with 15.4%; and `CN1/C(=C\C=C\C2=[N+](C)c3ccccc3C2(C)C)C(C)(C)c2ccccc21`, with -6.67% (active).
Consider `CS(=O)(=O)c1ccc(-c2cnc3ccc(-c4cccc(S(C)(=O)=O)c4)nn23)cc1`, for which the growth is 44%.
Same read-out and setting: next, `COc1ccc(C/C(C)=C(\c2ccc(OCCN3CCCCCC3)cc2)c2ccc(OC(=O)C3CCCCC3)cc2)cc1`: 63.5%.

The next assay concerns NCI-H226 lung. The description is as above. The conditions noted are these: 10 µM unless noted.
Take `CNC(=O)c1cc(Oc2ccc3nc(NC(=O)Nc4ccc(CN5CCOCC5)c(C(F)(F)F)c4)sc3c2)ccn1`: the growth is 17.3%.
Regarding `Cc1cc(N/N=C/c2nc(-c3ccc(Cl)cc3)oc2C)c2cc(Br)ccc2n1`, the growth is 92.9%.
On to `COc1cc(-c2cc(-c3nc4ccc(Cl)cc4[nH]3)[nH]n2)cc(OC)c1OC`, for which the growth is 18.1%.
Still for that read-out and setting: then `COc1ccc(-c2cc(-c3cccnc3)nc3sc4c(=O)n(-c5ccc(C)cc5)cnc4c23)cc1OC`, with 93.3%; and `CN(C)c1ccc(/C=C\C2=[N+](C)c3ccccc3C2(C)C)cc1`, with 16.3%; and `COc1ccc(-c2cc(-c3cccnc3)nc3sc4c(=O)n(-c5ccc(C)cc5)nnc4c23)cc1OC`, with 93%.
Still for that read-out and setting: then `COc1ccc(C/C(C)=C(\c2ccc(Cl)cc2)c2ccc(OCCN3CCCCCC3)cc2)cc1`, with 86.1%; and `O=C1C=CC(=O)N1c1ccc(Cc2ccc(N3C(=O)C=CC3=O)cc2)cc1`, with 84.8%; and `CN1CCN(Cc2ccc(NC(=O)c3[nH]ncc3Nc3ncnc4[nH]ccc34)cc2)CC1`, with -21.3% (active).
As for `O=C(Nc1ccc(Oc2ccc(F)cc2)c(Cl)c1)c1cccnc1`, the growth is 99.8%.
Still for that read-out and setting: then `OC(c1cccc(C(F)(F)F)c1)c1cnccc1NC1CCCCCC1` (stereo unspecified), with 62.4%.
In the case of `NS(=O)(=O)c1ccc(Nc2nc3n[nH]c(Nc4ccccc4)c3c(=O)[nH]2)cc1`, the growth was 92.5%.
`O=C1/C(=C/c2ccccc2)CN(CCC(=O)N2C/C(=C\c3ccccc3)C(=O)/C(=C/c3ccccc3)C2)C/C1=C\c1ccccc1`: the growth was 84.7%.
As to `CN1CCN(Cc2ccc(NC(=O)c3[nH]ncc3Nc3ncnc4c3CCC4)cc2)CC1`, the growth is 9.05% (active).
On the same count and under the same terms, then `O=C1C(=O)N(CCCCn2cc(CO)nn2)c2ccccc21`, with 97.4%; and `Cc1cc(Nc2nc(N3CCN(C)CC3)nc3ccccc23)n[nH]1`, with 81.6%.
As for `CC(=O)C1=C(O)C=C2Oc3c(C(=O)/C=C/c4cc(Cl)cc(Cl)c4)c(O)c(C)c(O)c3[C@]2(C)C1=O`, the growth was -41.1% (active).
`O=C(Nc1ccc(CN2CCOCC2)cc1)c1[nH]ncc1Nc1ncnc2sccc12`: the growth is 15.5%.
Turning to `COc1cc(-c2c3sc(=O)[nH]c3nc3c2c(=O)[nH]n3C(C)C)cc2c1OCO2`, the growth is 96.3%.
On the same count and under the same terms, next, `O=C1/C(=C/c2ccc(Cl)c(Cl)c2)CN(C(=O)CCN2CCC(=NO)CC2)C/C1=C\c1ccc(Cl)c(Cl)c1`: -40.6% (active); `CCN(CC)CCCC(C)Nc1ccnc2c(OC)cccc12` (stereo unspecified): 111%.
As for `COc1ccc(-c2cn3c(-c4ccc(OC)cc4)cnc3c(Oc3ccc4c(C)cc(=O)oc4c3)n2)cc1`, the growth was 70.7%.
In the case of `CN1CCN(Cc2ccc(NC(=O)c3[nH]ncc3Nc3ncnc4sccc34)cc2)CC1`, the growth is 10.9%.
On to `O=C([C@@H](COCc1ccccc1)N1C(=O)[C@@H](N2C(=O)OC[C@@H]2c2ccccc2)[C@H]1/C=C/c1ccccc1)N1CCC(CCN2CCCCC2)CC1`, for which the growth was 93.8%.
